Consider one compound from PubChem BioAssay AID652100 (National Center for Advancing Translational Sciences (NCATS), 2013).

Calls of active or inactive are those of the source.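 How the source made its calls: active means compounds that bring Gaucher patient macrophage uptake of dying cells up to about normal macrophage levels; inactive means the rest.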

A short description of the assay: Extended Characterization of Activators of N370S glucocerebrosidase as a Potential Chaperone Treatment of Gaucher Disease: Efferocytosis Index. To be noted: Gaucher patient macrophages, apoptotic Jurkat efferocytosis imaging. From the text: Glucocerebrosidase (GCase) catalyzes the hydrolysis of beta-glucocerebroside (GC) to glucose and ceramide in lysosomes. Mutations in the glucocerebrosidase gene result in Gaucher disease, an autosomal recessive lysosomal storage disorder. Many of the mutations encountered in patients with Gaucher disease are missense alterations that may cause misfolding, decreased stability and/or mistrafficking of this lysosomal protein. […] These inhibitors include iminosugar analogs and other inhibitors that were discovered as part of previous work. However, the enhancement of enzyme activity by the chaperone action of an enzyme inhibitor must be balanced against the direct inhibition of the enzyme. […] In this extended characterization of our probe, we have further characterized the activity of probes in relevant models of Gaucher disease. This assay examine efferocytosis in patient-derived macrophages following compound incubation. NIH Chemical Genomics Center [NCGC] NIH Molecular Libraries Probe Production Centers Network [MLPCN] MLPCN Grant: MH086442 Assay Submitter (PI): Ellen Sidransky, NHGRI
Jurkat T-cells were stained with green cell tracker (Molecular Probes), and apoptosis was induced using UVB radiation for 2 min (BioRad). […] The number of T-cells taken up by macrophages was counted and normalized to the number of cells per field.
`C#Cc1ccc(NC(=O)c2cnn3c(C)cc(C)nc23)cc1`: the outcome is “active; similar to control”.
